The values that follow come from PubChem BioAssay.

The target of this test is Dickkopf-related protein 1 (Homo sapiens) (UniProt O94907). Briefly: small molecules binding DKK1 protein – biochemical, small-molecule microarray, 635 nm fluorescence scan, primary screen (AID 1106).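 Note: score merges emission near 667 nm with signal to noise over three replicate slides.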 The note with it: higher = more signal.
Dickkopf-related protein 1 (Homo sapiens), sequence (O94907 whole entry, looked up): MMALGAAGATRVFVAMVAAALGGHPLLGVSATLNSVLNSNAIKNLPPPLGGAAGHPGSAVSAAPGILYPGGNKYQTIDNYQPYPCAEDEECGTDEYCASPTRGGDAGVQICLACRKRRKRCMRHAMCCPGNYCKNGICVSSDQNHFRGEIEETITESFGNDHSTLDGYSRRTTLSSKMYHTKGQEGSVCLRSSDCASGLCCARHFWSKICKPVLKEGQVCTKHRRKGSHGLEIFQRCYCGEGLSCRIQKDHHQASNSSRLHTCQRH
Molecule `CCOC(=O)C[C@H]1[C@H](OC(=O)Cc2ccc3c(c2)OCO3)[C@@H](NC(=O)C2CCCCC2)c2cc(OCCCO)ccc2N1C(=O)c1ccc2ccccc2n1` registered a composite z-score of 1.65.

Consider `CN1C(=O)C2C=CC(C(O)c3c(F)cccc3Cl)N(Nc3ccccc3)C2C1=O` (stereo not given), for which the composite z-score is -0.534.

`COCCCNC(=O)[C@]1(Cc2ccccc2CN=[N+]=[N-])N=C(c2ccc(OCCCO)cc2)O[C@@H]1c1ccccc1` yielded a composite z-score of -0.817.

With `[N-]=[N+]=NCc1ccccc1C[C@@]1(C(N)=O)N=C(c2ccc(OCCCO)cc2)O[C@@H]1c1ccccc1CN=[N+]=[N-]`, the composite z-score worked out at 0.0137.

In turn, `COC(=O)[C@@]1(Cc2ccc(OC)cc2)[C@H]2c3cc(C(=O)N4CCCC4)n(CCc4cc5ccccc5[nH]4)c3C[C@H]2CN1C(=O)c1ccccc1` showed a composite z-score of -0.281.

The molecule `COCCOC(=O)N1C(=O)[C@@]2(c3cc(C#Cc4ccc(OC)cc4)ccc31)[C@H](C(=O)NC[C@H](O)c1ccccc1)[C@H]1C(=O)O[C@H](c3ccccc3)[C@H](c3ccccc3)N1[C@@H]2c1ccc(O)cc1` came in with a composite z-score of 0.95.

The molecule `C=CC[C@@]12N=C(c3ccc(OCCCO)cc3)O[C@@H]1c1ccccc1N(CCS(=O)(=O)c1ccccc1)C2=O` gave a composite z-score of 0.571.

As to `C=CCN1C(=O)[C@]2(CC=C)N=C(c3ccc(OCCCO)cc3)O[C@@H]2c2ccccc21`, the composite z-score stood at 0.95.

`Cc1ccc(S[C@]2(C(=O)NCC(C)C)CC(=O)N(Cc3ccccc3Cl)[C@@H]2c2ccc(CO)cc2I)cc1`: the composite z-score was -0.557.

`COc1ccccc1CN1C(=O)c2ccccc2[C@](Cc2ccccc2I)(C(=O)NC(C)C)[C@@H]1c1ccc(CO)cc1` returned a composite z-score of 0.312.
